Source: PubChem BioAssay
DAX1 inh-1: DAX1 (NR0B1) inhibitors, primary screen, cell-based, HEK293, Gal4-DAX1, luciferase luminescence; Nuclear receptor subfamily 0 group B member 1 (Homo sapiens), P51843; 0.99% of 340,000 active; HEK293 Gal4-DAX1 luciferase reporter; AID 504766, 2011; inhibition, % at 6.75 µM;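 active = inhibition above the mean over all tested compounds plus 3 SD, cut at about 4.2% in these data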;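 note: inhibition shows as a rise in luminescence from relieved DAX1 repression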
hgDAF-12 ag: H. glycines DAF-12 receptor agonists, primary screen, cell-based, luminescence, HEK293, GAL4 fusion, UAS-luciferase; activation, % at 6.8 µM; 1.8% of 370,000 active; AID 687014, 2013; HEK293 GAL4-hgDAF12 UAS-luciferase reporter, agonist luminescence; normalized to butyrate control;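 active = activation above a cutoff set at the mean of all screened compounds plus 3 SD, cut at about 10% in these data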
hcDAF-12 act: H. contortus DAF-12 nuclear receptor activators, primary screen, cell-based, luminescence, HEK293, lit1-tk-luc reporter. 1.4% of 370,000 active. activation, % at 6.8 µM. AID 652067, 2013. HEK293 hcDAF-12 lit1-tk-luc reporter; 0% DMSO, 100% Δ7-dafachronic acid;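 active = activation above the mean of all tested compounds plus 3 SD, cut at about 5.5% in these data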
ssDAF12 agonist: S. stercoralis DAF-12 nuclear receptor activators, primary screen, cell-based, luminescence, HEK293, GRIP1 co-expression, lit1-tk-luc; Nuclear hormone receptor DAF-12 (Strongyloides stercoralis); HEK293 ssDAF-12/GRIP1 lit1-tk-luc reporter; % of 3 µM dafachronic acid response; activation, % at 6.8 µM; 1% of 370,000 active;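 active = activation above the mean over all tested compounds plus 3 SD, cut at about 0.9% in these data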
DAX1 inh-2: DAX1 (NR0B1) inhibitors on StAR promoter, primary screen, cell-based, luminescence, SF-1 (NR5A1), full-length DAX-1; HEK293T StAR-luciferase reporter, SF-1/DAX-1 repression relief; inhibition, % at 6.8 µM; 1.1% of 370,000 active; AID 652010, 2013;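 active = inhibition above the mean over all tested compounds plus 3 SD, cut at about 3.6% in these data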;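 note: higher inhibition means more luminescence from relief of DAX-1 repression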
DAX1 conf: DAX1 (NR0B1) inhibitors relieving SF-1 repression, confirmation, cell-based, luminescence, HEK293T, full-length DAX-1, SF-1 activated StAR promoter. inhibition, % at 6.8 µM. HEK293T StAR-promoter luciferase reporter, SF-1/DAX-1 repression. shares compounds with DAX1 inh-2. 87% of 2,400 active;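 active = inhibition above the average of every tested compound plus 3 SD, cut at about 3.8% in these data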
SF1 mutant ctr: StAR reporter signal changes without DAX1, counter-screen for DAX1 inhibitor project, cell-based, luminescence, AF-2 mutant SF-1, transactivation | 78% of 2,400 active | shares compounds with DAX1 inh-2 | inhibition, % at 6.8 µM | HEK293 StAR-luciferase, SF-1 AF2 mutant;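 active = inhibition above the mean of all tested compounds plus 3 SD, cut at about 3% in these data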
LXR ag: LXR agonists, Gal4 luciferase reporter, confirmation, counter-screen for hcDAF-12 agonist project, cell-based, luminescence, HEK293, H. contortus campaign | shares compounds with hcDAF-12 act | HEK293 Gal4-LXR tk-luc reporter, 24 h; normalized: DMSO 0%, positive control 100% | activation, % at 6.8 µM | 3,400 tested, under 10 active | AID 743027, 2013;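 active = mean percent activation of the reporter above a cutoff set as the average over tested compounds plus their standard deviation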
Target sequence (P55055 whole entry, looked up, the tested form may be a part): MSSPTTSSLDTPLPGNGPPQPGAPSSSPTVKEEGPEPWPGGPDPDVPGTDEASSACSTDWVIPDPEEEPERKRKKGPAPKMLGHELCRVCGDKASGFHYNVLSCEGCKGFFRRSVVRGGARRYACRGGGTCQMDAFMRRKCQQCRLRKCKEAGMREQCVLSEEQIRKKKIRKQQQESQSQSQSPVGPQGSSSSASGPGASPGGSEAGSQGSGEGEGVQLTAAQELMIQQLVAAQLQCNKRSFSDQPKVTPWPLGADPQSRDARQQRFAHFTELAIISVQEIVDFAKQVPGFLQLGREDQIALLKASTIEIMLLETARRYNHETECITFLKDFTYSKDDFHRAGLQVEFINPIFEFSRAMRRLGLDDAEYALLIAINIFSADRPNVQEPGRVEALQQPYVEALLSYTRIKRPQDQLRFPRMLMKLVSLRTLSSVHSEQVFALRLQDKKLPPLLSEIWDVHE
hcDAF12 conf: H. contortus DAF-12 receptor agonists, confirmation, cell-based, luminescence, HEK293, lit1-tk-luc, triplicate | shares compounds with hcDAF-12 act | HEK293 hcDAF-12 lit1-tk-luc reporter; % of Δ7-dafachronic acid response | activation, % at 6.8 µM | 61% of 3,400 active | AID 743032, 2013;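 active = mean activation across triplicate tests above the threshold derived from the earlier primary screen, cut at about 5.5% in these data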
Numbers stand for hits; – = inactive; · = no result given. Shown are actives, neighbours in structure and some others; about 4.1% of the full set was active somewhere.

SMILES	DAX1 inh-1	hgDAF-12 ag	hcDAF-12 act	ssDAF12 agonist	DAX1 inh-2	DAX1 conf	SF1 mutant ctr	LXR ag	hcDAF12 conf
Cc1ccc(C(=O)/C=C/Nc2ccccc2C(N)=O)cc1	–	12	7.0	1.8	4.7	12	7.0	–	7.0
O=C(COC(=O)[C@@H]1CC(O)CN1S(=O)(=O)c1ccc2c(c1)OCCO2)Nc1cc(F)ccc1F (stereo partly drawn)	–	–	–	–	–	·	·	·	·
O=C(C1CCN(c2cncnc2)CC1)N1CCCC1	·	–	–	–	–	·	·	·	·
CCCc1cc(=O)[nH]c2nnc(SCC(=O)Nc3ccc4c(c3)OCCO4)n12	–	–	–	–	–	·	·	·	·
CCN(CCO)C(=O)CC1C(=O)NCCN1Cc1c(F)cccc1Cl (stereo not drawn)	–	–	10.6	–	–	·	·	–	–
CC(=O)Nc1ccc(C(=O)NCC2(N3CCCCC3)CCCCC2)cc1	–	–	–	–	4.6	5.3	3.0	·	·
CC(C)(C)c1ccc(/C=N/NC(=O)c2ccccn2)cc1	–	13	7.2	–	12	14	6.2	–	9.5
Cc1nc2ccccc2nc(C)c1=NOCc1ccccc1Cl	–	11	8.7	–	–	·	·	–	–
CC(OC(=O)COc1ccc(C#N)cc1)C(=O)c1ccccc1 (stereo not drawn)	–	–	–	–	–	·	·	·	·
COC(=O)CSc1nc2nc(-c3cccs3)cc(C(F)(F)F)c2c(=O)[nH]1	–	–	–	–	–	·	·	·	·
Cc1ccc2nc(-c3ccc(NC(=O)C4CCCO4)cc3)[nH]c2c1 (stereo not drawn)	–	–	7.7	–	7.3	12	6.2	–	–
Nc1ccc2c3c(ccc([N+](=O)[O-])c13)CC2	–	–	–	–	–	·	·	·	·
Cn1ccc2ccc(-c3ccc4c(c3)[C@]3(CCC[C@@H](OCc5ccccc5)[C@@H]3NC(=O)CCc3ccccc3)C(=O)N4Cc3ccccc3)cc21	·	–	–	–	–	·	·	·	·
O=C(OCc1cc([N+](=O)[O-])cc2c1OCOC2)c1ccc2ccccc2n1	–	–	–	–	–	·	·	·	·
CC(NC(=O)CN1C(=O)NC2(CCCCCCC2)C1=O)c1ccccc1 (stereo not drawn)	–	–	–	–	–	·	·	·	·
Cc1cccc(OCC(=O)OCC(=O)c2c(N)n(C)c(=O)n(C)c2=O)c1	–	–	–	–	–	·	·	·	·
CC(C(=O)O)n1cc(C#N)c(=O)[nH]c1=O (stereo not drawn)	–	–	–	–	–	·	·	·	·
COc1ccc(C(=O)OCC(=O)c2ccc[nH]2)c(OC)c1	–	–	6.7	–	–	·	·	–	–
Fc1ccc2nc3[nH]c4ccccc4c3nc2c1	–	12	9.0	–	4.8	14	8.5	–	11
C=CCOC/C=C/C#CCN(Cc1ccc(OC)cc1OC)C(=O)Nc1ccccc1	·	–	–	–	–	·	·	·	·
O=c1c(-c2ccco2)nc2ccccc2n1C(CCc1ccccc1)c1nc2ccccc2[nH]1 (stereo not drawn)	·	–	–	–	–	·	·	·	·
Cc1cc2c([nH]c3ccccc32)c(C)n1	–	–	–	–	–	·	·	·	·
